Screening data from PubChem BioAssay.
HCV inhibitor – qHTS Assay for Inhibitors of Hepatitis C Virus (HCV); Huh7.5.1 HCVcc-Cre infection, luciferase reporter, 44 h; Potency, µM (titrated, usually from 41.8 µM), for inactives: at the highest dose activity change, negative = inhibition, usual class: inhibitors; 340,000 compounds, 3.4% hits; active = well fitted inhibition curve with a large enough effect; inconclusive = small, poorly fitted or top-dose-only effect, or another doubt; inactive = no such curve, though single readings can be large or run the other way
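Compounds are dispensed onto cells plated 4 h earlier at 1,000 per well, with HCVcc-Cre virus (about 0.5 moi) added next. Following 44 h of culture, luminescent signal is measured for 15 sec after 15 min with substrate at room temperature.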
MARV entry inh – qHTS for inhibitors of binding or entry into cells for Marburg Virus. Potency, µM (top dose mostly 37.8 µM), for the others: at the top dose activity change, negative = inhibition, actives largely listed as inhibitors. AID 540276, 2011. Marburg virus pseudotyped entry inhibition, cell reporter. 300,000 compounds, 1.8% hits; calls by dose curve; tested in HEK293 cells
Lassa entry inh – qHTS for Inhibitors of binding or entry into cells for Lassa Virus; Lassa virus pseudotype entry inhibition, cell reporter; Potency, µM (titrated, usually from 37.9 µM), inactives show top-dose activity change, negative = inhibition, hits mostly inhibitors; 300,000 compounds, 1.2% hits; AID 540256, 2011; calls by dose curve; tested in HEK293 cells; note: nearly all actives have a fitted effect of over 50% in size
FMDV antiviral – High Throughput Screening for Foot and Mouth Disease Virus Antivirals. FMDV antiviral cell-based qHTS. 410,000 compounds, 1.2% hits. Potency, µM (doses to about 57.9 µM), without a hit: at the top dose activity change, negative = inhibition, usual class: inhibitors. AID 1159524, 2015; calls by dose curve; tested in HEK293T cells; note: read-out not given here; nearly all actives have a fitted effect of over 45% in size
Vaccinia mCherry – qHTS for Stage-Specific Inhibitors of Vaccinia Orthopoxvirus: mCherry Reporter Primary qHTS. Vaccinia virus mCherry reporter infection, fluorescence. Potency, µM (series often up to 36.5 µM), for the others: at the top dose activity change, negative = inhibition, hits mostly inhibitors. 310,000 compounds, 0.63% hits. AID 720579, 2013; calls by dose curve; tested in A549 cells; note: nearly all actives have a fitted effect of over 35% in size
Vaccinia Venus – qHTS for Stage-Specific Inhibitors of Vaccinia Orthopoxvirus: Venus Reporter Primary qHTS. Vaccinia virus Venus reporter expression, fluorescence. Potency, µM (series often up to 36.5 µM), for the others: top-dose activity change, negative = inhibition, actives largely listed as inhibitors. 330,000 compounds, 0.46% hits. AID 720580, 2013; calls by dose curve; tested in A549 cells; note: nearly all actives have a fitted effect of over 30% in size
* = called active by the depositor; i = inactive; ? = inconclusive; . = not tested or not shown; ! = not active in a repeat; [ ] = another dose, or the depositor's remark. In the library only some 5.3% were active in any assay of this set; here they are far more common. % is set by controls: 0 for no effect and ±100 for the full control effect; potency is the fitted concentration of half-maximal effect.

SMILES | HCV inhibitor | MARV entry inh | Lassa entry inh | FMDV antiviral | Vaccinia mCherry | Vaccinia Venus
CCn1c(NCc2ccccc2NS(=O)(=O)c2ccc(C)cc2)nc2ccccc21 | 14.1µM* | 20.6µM* | ? | -1.1% | ? | ?
OCc1ccc(O)c2ncccc12 | 11.2µM* | ? | ? | -23.8% | . | ?
Cc1ncc2c(c1CNS(=O)(=O)N(C)C)CCN(C(=O)c1c(F)cccc1F)C2 | . | . | . | -5.2% | -4.4% | 13.0%
CCN1CCN(CCCOc2ccc(Cl)cc2Br)CC1 | ? | ? | ? | -6.5% | . | .
COCC(=O)Nc1cc(C(=O)N2CCN(c3ccc(Cl)cn3)CC2)c2c(c1)nc(C1CCC1)n2C | . | . | . | -10.7% | -1.4% | 4.9%
CC(C)OC(=O)c1cc2c(ccn2C)n1CC(=O)N(Cc1ccccc1)c1ccc(F)cc1 | ? | 5.17µM* | 5.01µM* | 0.0% | ? | -19.4%
CCO[C@H]1[C@H](NC(=O)c2cccnc2)c2ccccc2C12CCN(C(=O)c1cc(C)n(C)n1)CC2 | . | . | . | 4.4% | -13.9% | -7.0%
Cc1cccc(CN2CCN(CC(=O)NCc3ccc(Cl)cc3)C2=O)c1 | . | -4.1%[46.1 µM] | -13.3%[46.1 µM] | 0.6% | -7.6% | -4.3%
COC(=O)[C@]1(C)N[C@H](CN(C)C(=O)c2ccccc2)[C@@H]2C(=O)N(C)C(=O)[C@@H]21 | 3.98µM* | . | . | -11.5% | i | -8.3%
COc1ccc(NC(=O)CC2C(=O)N(c3cccc(OC)c3)C(=O)N2CCC2=CCCCC2)cc1 (centres undefined) | . | ? | 11.2µM* | -20.9% | -10.6% | -12.8%
Cc1nc2ncccn2c1-c1csc(Nc2ccc(O)cc2)n1 | ? | ? | ? | -16.9% | ? | ?
CCOc1ccccc1OCCCC(=O)Nc1ccc(Cl)c(S(=O)(=O)N2CCOCC2)c1 | 7.94µM* | . | . | ? | . | .
COc1cccc(/C=C2/SC(=S)N(CC(=O)Nc3nccs3)C2=O)c1 | . | . | . | . | -12.7% | -12.0%
COC(=O)Cc1[nH]n(-c2nc3ccccc3s2)c(=O)c1C(C)=Nc1ccc(C)cc1 | -14.8% | ? | ? | 0.355µM* | -10.8% | -16.1%
CC(=O)N1CCN(Cc2nc3cc(NC(=O)c4cccc(Br)c4)ccc3n2C)CC1 | 17.8µM* | ? | -24.4% | ? | i[7.34 µM] | -10.6%[7.34 µM]
CCN(CC)S(=O)(=O)c1cc(C(=O)Nc2nncs2)c(Cl)cc1Cl | 10µM* | 3.6% | 7.4% | -24.0% | . | .
COc1ccc(C[C@H]2CN3C(=NC[C@@H]3Cc3ccc(O)cc3)N2C[C@H](C)NC(=O)c2ccc(C)c(Br)c2)cc1 | ? | . | . | -17.5% | ? | 12.6µM*
COc1cccc(-c2nn(C)c3sc(C(=O)NCc4ccc(C)o4)cc23)c1 | 2.82µM* | ? | ? | -8.6% | ? | ?
Cc1ccccc1-c1cncnc1NCCN1CCOCC1 | . | . | . | -5.9% | -1.7% | -1.0%
Fc1ccc(C(c2ccc(F)cc2)N2CCN(C/C=C/c3ccccc3)CC2)cc1 | 1.58µM*! | 7.08µM* | 13µM* | ? | -10.2% | ?
Cc1oc(C(C)(C)C)cc1C(=O)NCc1ccc2c(c1)OCO2 | -21.1% | -23.3%[46.1 µM] | -12.0%[46.1 µM] | 6.0% | -9.5% | 6.8%
Cc1nc(NCc2cccc3c2OCO3)sc1-c1ccn(CC2CCCN(C)C2)n1 (centres undefined) | . | . | . | 33.5% | -7.0% | 11.7%
C/C(=N\NC(=O)c1cc2ccccc2cc1O)c1ccc2c(c1)OCO2 | -2.8% | 6.2% | 5.8% | -28.3% | i | -4.9%
CCOc1ccc(C2c3c(-c4ccc(C)cc4)n[nH]c3C(=O)N2c2ccc(Cl)cc2)cc1 (centres undefined) | . | ? | ? | -20.8% | ? | ?
CN(C)/C=C1\C=Cc2ccccc21 | . | . | . | . | 15.4% | -3.1%
SMILES | HCV inhibitor | MARV entry inh | Lassa entry inh | FMDV antiviral | Vaccinia mCherry | Vaccinia Venus
COc1ccccc1N=Nc1ccc(O)c2ncccc12 | 2.24µM* | . | . | -10.4% | ? | ?
Cn1nc(-c2ccccc2)nc2c(=O)n(C)c(=O)nc1-2 | . | . | . | . | 1µM* | 1µM*
C=CCN(C)C1=NC(c2ccccc2)C(C(=O)OC)=C(C)N1CCOC (centres undefined) | . | 3.8%[14.2 µM] | . | . | . | .
Cc1ccc2[nH]c3c(N4CCN(Cc5ccccc5)CC4)ncnc3c2c1 | ? | ? | ? | 11.2µM* | ? | ?
CC(NC(=O)NNC(N)=S)(C(F)(F)F)C(F)(F)F | 3.6% | -11.8% | -0.7% | -6.9% | ? | 28.2µM*
CCCCN(C(C)=O)c1ccc(S(=O)(=O)NC2=NCCCCC2)cc1NC(C)=O | 1.5% | . | . | -7.4% | . | .
O=C(Nc1ccc(S(=O)(=O)N2CCCCC2c2cccnc2)cc1)c1ccc(F)cc1 (centres undefined) | . | . | ? | ? | -17.5% | -9.9%
CCOC(=O)CSc1nc2ccccc2c(=O)n1CC1CCCO1 (centres undefined) | 8.91µM* | 5.8% | -23.6% | -18.9% | . | .
COC(=O)C1CCN(C(c2ccccc2Cl)c2sc3nc(-c4ccco4)nn3c2O)CC1 (centres undefined) | . | . | 5.0%[46.1 µM] | -6.0% | -16.1% | -15.2%
CC1CCN(C(=O)CSc2nc3ccccc3nc2Cc2ccccc2)CC1 | . | . | 12.3%[46.1 µM] | -12.7% | -16.1% | -16.2%
O=C1[C@H]2[C@@H]3[C@@H](O)[C@H](O)CC(=NOCc4ccccc4)[C@@H]3CC[C@H]2C(=O)N1Cc1ccc2c(c1)OCO2 | . | -17.5%[14.2 µM] | ? | . | . | .
COc1ccccc1CNc1ncnc2onc(-c3ccc(Cl)cc3)c12 | . | 2.0%[46.1 µM] | 1.6%[46.1 µM] | -24.9% | -21.1% | -10.6%
C=C1C(=O)[C@@]23C[C@H]4[C@@H]5[C@@]6(C)CCC[C@@]57[C@@H]2[C@@H](O)[C@@H]1C[C@H]3[C@H]7N4C6 | -45.1% | . | . | 25.1µM* | ? | ?
Cc1ccc(C)c(OCc2ccc(C(=O)Nc3ccc([N+](=O)[O-])cn3)o2)c1 | 2.51µM* | . | . | ? | . | .
Cc1ccc2[nH]cc(CCNC(=O)c3ccco3)c2c1 | 5.4% | -10.3%[46.1 µM] | 2.5%[46.1 µM] | 0.0% | -27.5% | -3.5%
Nc1ccc(O)c2c1C(=O)c1ccccc1C2=O | 5.01µM* | 34.1% | 8.3% | -23.9% | 210.4% | 191.8%
OC(CN1C2=NCCN2c2ccccc21)c1ccc2c(c1)OCO2 (centres undefined) | ? | ? | ? | 12.0% | -26.3%[1.46 µM] | 11.2µM*
CCC(=O)/C=C1/Sc2ccccc2N1CC | -13.7% | 17.7% | -2.8% | -24.2% | . | ?
CCOc1cc(C=C(C#N)C#N)ccc1Oc1ccc([N+](=O)[O-])cn1 | -21.0% | . | . | -36.4% | . | .
CN(C)c1ccc(/C=C/c2c3c(nc4ccccc24)CCCC3)cc1 | . | . | . | . | i | -9.1%
